Data reported in paper PMC4081100, “A DNA-binding-site landscape and regulatory network analysis for NAC transcription factors in Arabidopsis thaliana”.

Assays:
Assay in all cases: universal protein binding microarray (PBM); transcription factors of Arabidopsis thaliana; high values mean tight binding
Settings in all cases: protein: recombinant; tags: GST; chain copies: 2; dsDNA, one strand shown
GST-ANAC092(1-176) = molecular target: T1, GST-ANAC092(1-176) (Arabidopsis thaliana, UniProt Q9FKA0 1-176)
T1 sequence: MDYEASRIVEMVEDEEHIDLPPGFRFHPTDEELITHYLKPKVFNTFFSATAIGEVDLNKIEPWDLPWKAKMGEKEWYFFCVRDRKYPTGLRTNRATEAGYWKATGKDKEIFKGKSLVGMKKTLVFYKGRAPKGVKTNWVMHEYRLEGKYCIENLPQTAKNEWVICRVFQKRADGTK
How it was run: (§1)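 GST-tagged proteins (NAC-domain, full-length or DNA-binding-domain) were induced in cells, with zinc acetate supplied for zinc-finger proteins, then purified on glutathione–Sepharose 4B. Each was tested in duplicate at 200 to 500 nM final on custom all-10-mer Agilent 4 × 180K arrays rendered double-stranded by primer extension. The binding value is the normalised enrichment score (E-score) across gapped and ungapped 8-mers.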

GST-NTL6(1-168) = GST-NTL6(1-168) (Arabidopsis thaliana, UniProt Q9SCK6 1-168)
GST-NTL6(1-168), sequence (Q9SCK6 1-168): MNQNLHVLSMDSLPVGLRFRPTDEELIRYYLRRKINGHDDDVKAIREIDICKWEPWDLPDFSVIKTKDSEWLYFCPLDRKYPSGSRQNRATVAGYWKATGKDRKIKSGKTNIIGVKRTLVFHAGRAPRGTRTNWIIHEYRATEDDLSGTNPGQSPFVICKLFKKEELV
How it was run: as §1

GST-ANAC019 NAC domain = molecular target: T2, GST-ANAC019 NAC domain (Arabidopsis thaliana, UniProt Q9C932 14-162)
T2 sequence: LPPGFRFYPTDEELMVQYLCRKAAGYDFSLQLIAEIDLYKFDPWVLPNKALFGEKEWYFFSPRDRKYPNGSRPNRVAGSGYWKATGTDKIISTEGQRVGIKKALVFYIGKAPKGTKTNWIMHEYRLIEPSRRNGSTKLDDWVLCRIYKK
How it was run: as §1

GST-ANAC055(1-171) = molecular target: T3, GST-ANAC055(1-171) (Arabidopsis thaliana, UniProt Q9LDY8 1-171)
T3 sequence: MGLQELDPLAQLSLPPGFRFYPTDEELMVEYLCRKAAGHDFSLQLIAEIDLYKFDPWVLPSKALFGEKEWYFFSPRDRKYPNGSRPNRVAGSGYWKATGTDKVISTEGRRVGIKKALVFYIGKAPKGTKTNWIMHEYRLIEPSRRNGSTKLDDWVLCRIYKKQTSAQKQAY
How it was run: as §1

GST-ATAF1 NAC domain = molecular target: T4, GST-ATAF1 NAC domain (Arabidopsis thaliana, UniProt Q39013 7-158)
T4 sequence: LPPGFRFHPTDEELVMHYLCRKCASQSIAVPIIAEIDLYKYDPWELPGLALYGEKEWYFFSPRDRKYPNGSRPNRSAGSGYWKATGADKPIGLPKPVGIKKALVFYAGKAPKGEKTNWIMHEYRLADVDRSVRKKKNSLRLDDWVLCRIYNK
How it was run: as §1

[1] = molecular target: T5, GST-ANAC092(1-285) full length (Arabidopsis thaliana, UniProt Q9FKA0 1-285)
T5 sequence: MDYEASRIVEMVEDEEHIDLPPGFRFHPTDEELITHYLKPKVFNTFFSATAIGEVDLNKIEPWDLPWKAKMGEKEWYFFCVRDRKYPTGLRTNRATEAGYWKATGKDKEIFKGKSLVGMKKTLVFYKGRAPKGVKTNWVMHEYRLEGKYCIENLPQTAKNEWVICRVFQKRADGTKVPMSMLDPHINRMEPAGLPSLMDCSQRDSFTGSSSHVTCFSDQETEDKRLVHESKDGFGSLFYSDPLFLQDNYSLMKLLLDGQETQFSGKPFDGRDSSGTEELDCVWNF
How it was run: as §1

GST-NAP(1-166) = molecular target: T6, GST-NAP(1-166) (Arabidopsis thaliana, UniProt O49255 1-166)
T6 sequence: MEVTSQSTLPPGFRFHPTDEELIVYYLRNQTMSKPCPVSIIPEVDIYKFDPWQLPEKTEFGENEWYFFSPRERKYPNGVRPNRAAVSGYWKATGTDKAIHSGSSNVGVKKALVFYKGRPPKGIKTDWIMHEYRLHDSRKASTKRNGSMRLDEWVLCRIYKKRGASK
How it was run: as §1

GST-NTL8 NAC domain = molecular target: T7, GST-NTL8 NAC domain (Arabidopsis thaliana, UniProt Q9XIN7 14-156)
T7 sequence: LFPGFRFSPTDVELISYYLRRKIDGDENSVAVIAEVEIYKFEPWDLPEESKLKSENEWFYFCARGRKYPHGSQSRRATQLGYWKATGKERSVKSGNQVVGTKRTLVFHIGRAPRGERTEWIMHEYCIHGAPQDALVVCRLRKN
How it was run: as §1

GST-SND1(1-203) = molecular target: T8, GST-SND1(1-203) (Arabidopsis thaliana, UniProt Q9LPI7 1-203)
T8 sequence: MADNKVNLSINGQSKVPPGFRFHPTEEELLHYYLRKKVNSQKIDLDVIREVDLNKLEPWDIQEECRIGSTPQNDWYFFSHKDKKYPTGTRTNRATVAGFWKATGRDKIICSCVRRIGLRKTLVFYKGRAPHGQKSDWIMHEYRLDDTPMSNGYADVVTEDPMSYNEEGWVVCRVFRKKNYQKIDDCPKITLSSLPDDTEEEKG
How it was run: as §1

GST-VND3 NAC domain = molecular target: T9, GST-VND3 NAC domain (Arabidopsis thaliana, UniProt Q9FH59 12-162)
T9 sequence: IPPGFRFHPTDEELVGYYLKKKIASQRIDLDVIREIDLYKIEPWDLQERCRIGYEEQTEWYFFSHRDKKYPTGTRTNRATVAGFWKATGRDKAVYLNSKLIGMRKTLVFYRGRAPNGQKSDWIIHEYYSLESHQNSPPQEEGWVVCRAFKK
How it was run: as §1

GST-VND7 NAC domain = molecular target: T10, GST-VND7 NAC domain (Arabidopsis thaliana, UniProt Q9C8W9 9-158)
T10 sequence: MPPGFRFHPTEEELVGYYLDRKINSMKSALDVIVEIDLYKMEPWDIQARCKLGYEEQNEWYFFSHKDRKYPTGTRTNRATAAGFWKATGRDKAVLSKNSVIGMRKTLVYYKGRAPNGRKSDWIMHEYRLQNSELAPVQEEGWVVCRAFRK
How it was run: as §1

GST-NST2(1-184) = molecular target: T11, GST-NST2(1-184) (Arabidopsis thaliana, UniProt Q9M274 1-184)
T11 sequence: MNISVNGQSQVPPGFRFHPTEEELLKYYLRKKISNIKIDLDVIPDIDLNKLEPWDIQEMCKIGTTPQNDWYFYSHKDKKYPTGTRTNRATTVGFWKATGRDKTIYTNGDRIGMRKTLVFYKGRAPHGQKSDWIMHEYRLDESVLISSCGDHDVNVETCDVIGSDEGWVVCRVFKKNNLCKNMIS
How it was run: as §1

Sequence	binding signal (GST-ANAC092(1-176)) [E-score]	binding signal (GST-NTL6(1-168)) [E-score]	binding signal (GST-ANAC019 NAC domain) [E-score]	binding signal (GST-ANAC055(1-171)) [E-score]	binding signal (GST-ATAF1 NAC domain) [E-score]	binding signal [1] [E-score]	binding signal (GST-NAP(1-166)) [E-score]	binding signal (GST-NTL8 NAC domain) [E-score]	binding signal (GST-SND1(1-203)) [E-score]	binding signal (GST-VND3 NAC domain) [E-score]	binding signal (GST-VND7 NAC domain) [E-score]	binding signal (GST-NST2(1-184)) [E-score]
AGGGAAAA	0.22	0.201	0.131	0.111	0.187	0.0865	0.117	0.416	0.115	0.0874	0.192	–
AGAAGCAA	0.381	0.361	0.0522	0.119	0.0783	0.42	–	0.218	0.382	0.109	0.234	0.284
TTACTCAA	0.345	0.078	0.0697	0.0741	0.223	0.359	0.0501	0.0629	0.445	0.165	0.126	0.247
AGTAAGTA	0.145	0.415	0.133	0.199	0.14	0.184	–	–	0.137	0.275	0.083	0.218
AAAGGAAA	0.196	0.284	0.105	0.11	0.153	0.0862	–	0.457	0.225	0.166	0.134	0.179
TAAGTTAA	0.191	0.418	0.132	0.0747	0.157	0.3	–	–	0.297	0.188	0.0557	0.184
GTTTCTTA	0.226	0.435	0.141	0.185	0.257	0.313	–	0.28	0.33	0.16	0.0761	0.311
AAGTAATC	0.348	0.414	0.144	0.154	0.22	0.37	–	0.328	0.347	0.188	0.136	0.285
GTACGAAA	0.38	0.184	0.267	0.274	0.24	0.413	0.247	0.116	0.277	0.294	0.196	0.285
CAAGTTAC	0.371	0.256	0.163	0.178	0.134	0.411	0.144	0.167	0.323	0.254	0.184	0.238
AGAAGGAA	0.192	0.417	0.0646	0.117	0.149	0.156	–	0.379	0.157	0.0779	0.0759	0.177
ACAAGTAA	0.41	0.25	0.125	0.236	0.238	0.439	–	–	0.257	0.249	0.0784	0.288
GTTGCGTA	0.486	0.184	0.461	0.431	0.415	0.49	0.477	0.216	0.495	0.452	0.466	0.465
ATACGCAA	0.485	0.0867	0.429	0.397	0.336	0.487	0.459	0.172	0.462	0.435	0.433	0.406
GTTAAGCA	0.131	0.408	0.0907	0.0654	0.119	0.153	–	–	0.223	0.143	0.0676	0.209
GTTGAGTA	0.305	0.152	0.0635	0.0864	0.139	0.386	–	–	0.419	0.0828	0.108	0.279
ACGTAACC	0.442	0.149	0.389	0.412	0.389	0.463	0.43	0.328	0.392	0.409	0.414	0.338
GCAAGTAA	0.339	0.409	0.211	0.198	0.151	0.415	0.056	0.264	0.352	0.231	0.232	0.223

Sequence	binding signal (GST-ANAC092(1-176)) [E-score]	binding signal (GST-NTL6(1-168)) [E-score]	binding signal (GST-ANAC019 NAC domain) [E-score]	binding signal (GST-ANAC055(1-171)) [E-score]	binding signal (GST-ATAF1 NAC domain) [E-score]	binding signal [1] [E-score]	binding signal (GST-NAP(1-166)) [E-score]	binding signal (GST-NTL8 NAC domain) [E-score]	binding signal (GST-SND1(1-203)) [E-score]	binding signal (GST-VND3 NAC domain) [E-score]	binding signal (GST-VND7 NAC domain) [E-score]	binding signal (GST-NST2(1-184)) [E-score]
AAGCAAAG	0.302	0.342	0.176	0.125	0.0761	0.369	0.11	0.222	0.403	0.198	0.25	0.278
AACGTAAG	0.32	0.196	0.132	0.213	0.255	0.366	0.204	0.124	0.436	0.289	0.226	0.262
CTTAAGTA	0.154	0.416	0.0907	0.178	0.207	0.198	0.0567	0.264	0.267	0.218	0.182	0.207
AAGTAAAG	0.275	0.432	0.107	0.168	0.189	0.32	0.0549	0.27	0.328	0.175	0.181	0.265
CTTACGTA	0.423	0.161	0.457	0.421	0.407	0.435	0.363	0.219	0.405	0.43	0.433	0.313
CAAGCAAG	0.369	0.235	0.163	0.0997	0.0612	0.419	–	0.111	0.395	0.0934	0.14	0.265
ACGAGAAA	0.249	0.265	0.324	0.419	0.184	0.141	0.206	0.124	0.151	0.276	0.302	0.188
AAGTTACC	0.365	0.308	0.155	0.0803	0.142	0.417	0.114	0.376	0.37	0.146	0.0773	0.288
TTACGCAA	0.484	0.18	0.447	0.335	0.375	0.484	0.442	0.18	0.495	0.457	0.468	0.437
TATCGTAA	0.2	0.146	–	0.0984	0.188	0.337	0.0786	–	0.418	0.143	0.236	0.282
ATTACTTA	0.279	0.49	–	0.191	0.168	0.349	0.0737	0.31	0.38	0.21	0.154	0.296
GGAAGTAA	0.249	0.404	0.151	0.104	0.123	0.307	–	0.203	0.259	0.133	0.0641	0.248
CTAAGTTA	0.294	0.393	–	0.13	0.173	0.279	–	–	0.413	0.21	0.0803	0.282
TAAGGAAA	0.212	0.478	–	0.109	0.157	0.252	0.0748	0.424	0.334	0.16	0.0908	0.152
GTAGCGTA	0.427	0.111	–	0.205	0.288	0.47	0.27	–	0.489	0.239	0.267	0.381
AAGCAACA	0.387	0.333	–	0.134	0.0645	0.405	–	0.194	0.439	0.0696	0.146	0.342
CAAGCAAC	0.426	0.239	0.1	0.139	–	0.442	–	0.13	0.435	0.164	0.139	0.311
CTTACTTC	0.272	0.413	0.227	0.191	0.209	0.325	–	0.4	0.387	0.209	0.23	0.267
